Experimental data as given in PubChem BioAssay AID1159580 (chemical genetic matrix, 2015).
“And” between values parts separate entries of the source, which are not always exact repeats. Equal entries are not always repeated. In all, about 5,500 compounds went through this assay and about 2,000 (36%) were called active. Not shown: some 18% with an inconclusive outcome. Cut-off read from the data, not from the text of the source: active = normalized growth mostly below about 0.91 (no sharp cut-off); inconclusive = no clear call, values can overlap the other calls; inactive = mostly above about 0.92. The list shows a part of the results.

Assay: chemical genetic growth profiling, strain panel (AID 1159580);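 note: tested at 20 µM; growth read once vehicle control cultures reached saturation at 30 °C; 1 = growth at the plate median or of vehicle wells; lower values mean less growth of the strain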
Conditions: S. cerevisiae deletion strains, growth OD

Measured: normalized growth

Cc1cc(-c2ccccc2)nnc1NCCN1CCOCC1
inactive: locus YAL013W, strain DEP1, hits give low values 1 | locus YAL021C, strain ccr4, hits give low values 0.985 | locus YAL026C, strain drs2, hits give low values 0.991 | locus YAL030W, strain snc1, hits give low values 0.986 | locus YBL061C, strain skt5, hits give low values 0.991 | locus YBR009C, strain hhf1, hits give low values 0.989 | locus YBR021W, strain FUR4, hits give low values 0.999 | locus YBR023C, strain chs3, hits give low values 0.989 | locus YBR171W, strain sec66, hits give low values 0.977 | locus YBR229C, strain ROT2, hits give low values 1.01 | locus YBR231C, strain swc5, hits give low values 0.989 | locus YBR279W, strain paf1, hits give low values 0.986 | locus YCL011C, strain gbp2, hits give low values 0.983 | locus YCL016C, strain dcc1, hits give low values 0.984 | locus YCL029C, strain bik1, hits give low values 0.964 | locus YCL061C, strain MRC1, hits give low values 0.985 | locus YCL069W, strain vba3, hits give low values 0.988 | locus YCR088W, strain abp1, hits give low values 0.99 | locus YDL005C, strain med2, hits give low values 0.99 | locus YDL035C, strain GPR1, hits give low values 1.03 | locus YDL040C, strain nat1, hits give low values 0.992 | locus YDL074C, strain BRE1, hits give low values 0.986 | locus YDL101C, strain DUN1, hits give low values 0.995 | locus YDL134C, strain PPH21, hits give low values 1.01 | locus YDL185W, strain tfp1, hits give low values 0.941 | locus YDL192W, strain arf1, hits give low values 0.974 | locus YDR001C, strain nth1, hits give low values 0.99 | locus YDR069C, strain doa4, hits give low values 1 | locus YDR101C, strain arx1, hits give low values 0.977 | locus YDR137W, strain rgp1, hits give low values 0.991 | locus YDR150W, strain NUM1, hits give low values 0.992 | locus YDR159W, strain sac3, hits give low values 1.01 | locus YDR162C, strain NBP2, hits give low values 1.01 | locus YDR195W, strain ref2 0.974 | locus YDR297W, strain sur2, hits give low values 0.997 | locus YDR318W, strain mcm21, hits give low values 0.98 | locus YDR334W, strain swr1, hits give low values 0.983 | locus YDR335W, strain msn5, hits give low values 0.986 | locus YDR388W, hits give low values 0.986 | locus YDR392W, strain spt3, hits give low values 0.924 | locus YDR502C, strain sam2, hits give low values 1 | locus YEL003W, strain gim4, hits give low values 0.998 | locus YEL037C, strain rad23, hits give low values 0.994 | locus YEL061C, strain CIN8 (second series), hits give low values 0.991 | locus YEL061C, strain CIN8, hits give low values 0.997 | locus YER015W, strain faa2, hits give low values 0.997 | locus YER016W, strain bim1, hits give low values 1 | locus YER110C, hits give low values 0.982 | locus YER111C, strain swi4, hits give low values 0.985 | locus YER155C, strain BEM2 (second series), hits give low values 1 | locus YER155C, strain BEM2, hits give low values 1 | locus YER167W, strain BCK2, hits give low values 1 | locus YFR010W, strain ubp6, hits give low values 0.992 | locus YGL078C, strain dbp3, hits give low values 0.991 | locus YGL086W, strain mad1, hits give low values 1.01 | locus YGL167C, strain pmr1, hits give low values 0.991 | locus YGL173C, strain kem1, hits give low values 0.983 | locus YGL227W, strain vid30, hits give low values 0.987 | locus YGL240W, strain doc1, hits give low values 0.974 | locus YGL248W, strain PDE1, hits give low values 1.02 | locus YGL253W, strain hxk2, hits give low values 0.987 | locus YGR078C, strain PAC10, hits give low values 1 | locus YGR135W, strain pre9, hits give low values 0.993 | locus YGR229C, strain SMI1, hits give low values 1.03 | locus YGR252W, strain gcn5, hits give low values 1.13 | locus YHR013C, strain ard1, hits give low values 0.983 | locus YHR027C, strain rpn1, hits give low values 0.987 | locus YHR030C, strain SLT2, hits give low values 1 and 0.966 | locus YHR079C, strain IRE1 (second series), hits give low values 0.972 | locus YHR079C, strain IRE1, hits give low values 0.961 | locus YHR094C, strain hxt1, hits give low values 0.969 | locus YHR129C, strain ARP1, hits give low values 0.996 | locus YHR142W, strain chs7, hits give low values 0.981 | locus YHR200W, strain rpn10, hits give low values 0.97 | locus YIL066C, strain RNR3, hits give low values 1.01 | locus YIL073C, strain SPO22, hits give low values 0.953 | locus YIL125W, strain kgd1, hits give low values 0.977 | locus YIR030C, strain dcg1, hits give low values 0.979 | locus YJL092W, strain hpr5, hits give low values 0.988 | locus YJL095W, strain BCK1 (second series), hits give low values 0.99 | locus YJL095W, strain BCK1, hits give low values 0.976 and 0.961 | locus YJL115W, strain asf1, hits give low values 0.991 | locus YJL129C, strain trk1, hits give low values 0.968 | locus YJL134W, strain LCB3, hits give low values 1.01 | locus YJL154C, strain vps35, hits give low values 1 | locus YJL164C, strain tpk1, hits give low values 0.987 | locus YJL166W, strain qcr8, hits give low values 0.993 | locus YJL168C, strain set2, hits give low values 0.973 | locus YJL187C, strain SWE1 (second series), hits give low values 0.997 | locus YJL187C, strain SWE1, hits give low values 0.986 | locus YJR043C, strain POL32, hits give low values 0.99 | locus YJR066W, strain TOR1, hits give low values 0.918
